From PubChem BioAssay (Tox21)
Records with an inconclusive call do not appear. A number with no mark means an inactive call. Calls follow the shape of the dose curve; as a rule, active = well fitted cell-killing curve with a large enough effect in the repeat runs; inconclusive = weak or mixed curves, or effect the other way; inactive = no such curve, though single readings can be large or run the other way.

Assay: qHTS assay for small molecule activators of the heat shock response signaling pathway - cell viability counter screen (AID 743209); also: nearly all actives have a fitted effect of over 50% in size
Conditions: HSE-bla HeLa viability, CellTiter-Glo luminescence, 5 h; series mostly up to 62.6 µM; activity change, negative = cytotoxicity: at the top concentration
From the text: U.S. Tox21 Program National Center for Advancing Translational Sciences [NCATS] NIH Chemical Genomics Center [NCGC] U.S. Environmental Protection Agency [EPA] National Institutes of Environmental Health Sciences [NIEHS] National Toxicology Program [NTP] U.S. Food and Drug Administration [FDA] Tox21 Assay Overview: Various chemicals, environmental and physiological stress conditions may lead to the activation of heat shock response/ unfolded protein response (HSR/UPR). There are three heat shock transcription factors (HSFs) (HSF-1, -2, and -4) mediating transcriptional regulation of the human HSR. To identify the compounds that activate HSR signaling, HSE-bla HeLa cell line (Invitrogen, Carlsbad, CA, USA) containing a beta-lactamase reporter gene under the control of the heat shock response elements was used to screen Tox21 10K compound library. The cytotoxicity of the Tox21 compound library against the HSE-bla HeLa cell line was tested in parallel by measuring the cell viability using CellTiter-Glo assay (Promega, Madison, WI) in the same wells.
Tox21 Assay Protocol Summary: The CellSensor HSE-bla HeLa cells (Invitrogen, Carlsbad, CA, USA) were dispensed at 1500 cells/6uL/well into 1536-well black wall/clear bottom plates using a Multidrop combi (Thermo Fisher Scientific, Waltham, MA) dispenser. After the assay plates were incubated at 37 C and 5% CO2 overnight, 23 nL of compounds dissolved in DMSO, positive controls or DMSO only was transferred to the assay plate by a Pintool station (Kalypsys, San Diego, CA). The plates were incubated at 37 C for 5 h. After 1 uL of LiveBLAzerTM B/G FRET substrate was added using a Flying Reagent Dispenser (FRD, Beckman Coulter, Indianapolis, IN, USA), the plates were incubated at room temperature for 2.5 h, and fluorescence intensity was measured by an Envision plate reader (PerkinElmer, Shelton, CT). For cell viability readout that measures cytotoxicity, 3 ul/well of CellTiter-Glo reagent was added into the assay plates using a FRD. After 30 min incubation at room temperature, the luminescence intensity in the plates was measured using a ViewLux (PerkinElmer) plate reader.
% is scaled to controls: 0 for no effect and ±100 for the full control effect.

SMILES | activity change, negative = cytotoxicity
CC(=O)OC(C)OC(=O)C(C)c1ccc(-c2ccccc2)c(F)c1 (stereo not given) | 7.29%
O=C(c1ccc(O)cc1)c1ccc(O)c(O)c1O | -28.3% [at 81.1 µM]
CNS(=O)(=O)CCc1ccc2[nH]cc(C3CCN(C)CC3)c2c1 | 23.3%
Nc1ncnc(Nc2ccccc2)n1 | 1.81%
COC(=O)CCc1ccc(OCC(O)CNC(C)C)cc1 (stereo not given) | -11.7%
CCCCCCCCCCl | 1.65% [at 81.1 µM]
O=C(CS(=O)Cc1ccco1)NC/C=C\COc1cc(CN2CCCCC2)ccn1 (stereo not given) | 0.0861%
OCCN(CCO)c1cccc(Cl)c1 | 3.38%
COc1cc2c(cc1OC)C(=O)CC2 | 6.07%
COc1cc(NS(=O)(=O)c2ccc(N)cc2)nc(OC)n1 | 8.43%
BrCc1cccc(Oc2ccccc2)c1 | 3.82%
C[Si](C)=O | 6.74% [at 5.95 µM]
CC1(CO)CN(c2ccccc2)NC1=O (stereo not given) | -14%
CCCC/C=C\CCCCCCCCCC=O | 5.59%
CC(C)N(c1ccccc1)C(C)C | -3.1%
CC(C)C[C@H](NC(=O)CNC(=O)[C@H](Cc1ccc(O)cc1)NC(=O)[C@H](CO)NC(=O)[C@H](Cc1c[nH]c2ccccc12)NC(=O)[C@H](Cc1cnc[nH]1)NC(=O)[C@@H]1CCC(=O)N1)C(=O)N[C@@H](CCCN=C(N)N)C(=O)N1CCC[C@H]1C(=O)NCC(N)=O (stereo in doubt) | -11.5%
CCN(C)C(=O)Oc1cccc([C@H](C)N(C)C)c1 | -2.61%
COc1ccc2c(c1OC)C(=O)O[C@@H]2[C@H]1c2c(cc3c(c2OC)OCO3)CCN1C | 0.528%
CNC(=O)[C@H]1O[C@@H](n2cnc3c(NCc4cc(Cl)ccc4OCc4cc(C)no4)ncnc32)[C@H](O)[C@@H]1N | 1.06%
O=C(OCC(COC(=O)c1cccnc1)(COC(=O)c1cccnc1)COC(=O)c1cccnc1)c1cccnc1 | -24%

SMILES | activity change, negative = cytotoxicity
CC(C)NCC(O)COc1ccc(COCCOC(C)C)cc1 (stereo not given) | 24.8%
CCCCNc1ccc(C(=O)OCCN(C)C)cc1 | -2.22%
Cc1cccc(C)c1OCC(C)N (stereo not given) | 9.69%
C[C@H](N)[C@H](O)c1cccc(O)c1 | -0.549%
CC(C)C(=O)OCCc1ccccc1 | -8.8%
Cc1[nH]cnc1-c1ccc(Cl)cc1 | -8.34%
O=C1c2cccc3c2[C@H](CCC3)CN1[C@@H]1CN2CCC1CC2 | 2.51%
C=C(C)C(=O)OCCOP(=O)(O)OCCOC(=O)C(=C)C | 1.4%
CCOC(=O)/C=C/c1ccccc1 | -0.519%
Cc1ccc2c(c1)OCC(=O)CO2 | -0.777%
CCCCCCOC(=O)CC | -3.84%
CC(C)(C)NC(N)=O | -1.44%
CC1=C(C(=O)O)N2C(=O)[C@@H](NC(=O)[C@H](N)c3ccc(O)cc3)[C@H]2SC1 | 8.96%
CCc1ccc(C=O)cc1 | 7.29%
Nc1ccc2cc(S(=O)(=O)O)cc(O)c2c1 | -0.655%
Nc1cccc(O)c1 | -1.34% [at 81.1 µM]
CN(C)c1ccc(C=O)cc1 | 9.9%
C[Si](C)(C)C | 6.11%
CC(C)(C)c1cc(CCC(=O)NN)cc(C(C)(C)C)c1O | 6.76%
OC[C@H](Cc1cccc(O)c1)[C@H](CO)Cc1cccc(O)c1 | -4.79% [at 81.1 µM]
